This note sets out measurements from article PMC4336329 (PLoS ONE, 2015).

Structures are written as SMILES. In all, about 310,000 compounds went through this assay and about 14,000 (4.5%) showed an effect of 50% or more. The effect is printed as a negative number. The full list was thinned out, with strong results kept by preference.
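Note: peak tail current of the secondary pulse compared with the same well before compound.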

In the experiment the target is human ether-à-go-go-related gene (hERG) potassium channel (human, UniProt Q12809). As to the kind of experiment: primary screen, population patch clamp on CHO cells stably expressing hERG; higher = less effect of the substance.
Chain of human ether-à-go-go-related gene (hERG) potassium channel (Q12809 whole entry, looked up): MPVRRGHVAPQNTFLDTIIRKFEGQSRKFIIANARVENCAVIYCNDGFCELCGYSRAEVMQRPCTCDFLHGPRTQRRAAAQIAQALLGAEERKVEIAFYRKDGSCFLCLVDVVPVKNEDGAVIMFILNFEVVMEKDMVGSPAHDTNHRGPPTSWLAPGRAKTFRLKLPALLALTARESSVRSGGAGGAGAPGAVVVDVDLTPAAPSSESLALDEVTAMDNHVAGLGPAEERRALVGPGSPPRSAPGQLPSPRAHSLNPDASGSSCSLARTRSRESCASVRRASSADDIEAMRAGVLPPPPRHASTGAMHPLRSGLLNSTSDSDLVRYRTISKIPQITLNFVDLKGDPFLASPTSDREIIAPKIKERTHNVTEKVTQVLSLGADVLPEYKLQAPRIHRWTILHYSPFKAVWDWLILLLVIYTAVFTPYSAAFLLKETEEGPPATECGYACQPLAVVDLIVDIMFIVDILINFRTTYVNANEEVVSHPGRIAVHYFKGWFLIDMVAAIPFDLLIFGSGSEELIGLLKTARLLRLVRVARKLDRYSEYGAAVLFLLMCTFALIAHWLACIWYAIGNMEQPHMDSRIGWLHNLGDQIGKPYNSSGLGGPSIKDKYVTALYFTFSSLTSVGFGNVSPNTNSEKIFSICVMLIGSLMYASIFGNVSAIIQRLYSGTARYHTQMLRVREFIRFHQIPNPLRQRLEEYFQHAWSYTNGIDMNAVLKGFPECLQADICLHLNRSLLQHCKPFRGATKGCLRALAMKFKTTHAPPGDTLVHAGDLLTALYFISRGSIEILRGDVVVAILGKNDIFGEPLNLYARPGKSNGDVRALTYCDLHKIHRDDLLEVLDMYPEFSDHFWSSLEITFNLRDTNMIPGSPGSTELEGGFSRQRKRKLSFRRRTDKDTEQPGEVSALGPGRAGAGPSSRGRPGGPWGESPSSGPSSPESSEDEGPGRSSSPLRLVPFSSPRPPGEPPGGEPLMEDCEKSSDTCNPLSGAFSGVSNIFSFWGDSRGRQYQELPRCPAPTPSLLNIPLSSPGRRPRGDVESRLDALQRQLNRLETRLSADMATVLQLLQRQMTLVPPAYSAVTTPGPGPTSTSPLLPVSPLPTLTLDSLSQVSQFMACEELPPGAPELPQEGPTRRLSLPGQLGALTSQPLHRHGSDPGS
`Cc1ccccc1NC(=O)Cn1nnc2ccccc21`: the “hERG current change (%, negative = inhibition) at 10uM” value was -12%.

Turning to `O=C(CSc1nnc(-c2cccnc2)n1-c1ccccc1)Nc1ccccc1`, the “hERG current change (%, negative = inhibition) at 10uM” value is -76.3%.

For the compound `Cc1nn(Cc2ccc(Cl)cc2Cl)c(C)c1NC(=O)CCl`, the “hERG current change (%, negative = inhibition) at 10uM” value is -60.9%.

For the compound `O=C1CNC(=S)N1C(CO)c1ccccc1` (stereo not shown), the “hERG current change (%, negative = inhibition) at 10uM” value turned out to be 22.2%.

For the compound `COCCCNC(=O)CN1C(=O)/C(=C\c2ccc(C)cc2)Sc2ccccc21`, the “hERG current change (%, negative = inhibition) at 10uM” value is -15.8%.

Consider `COc1nc2ccccc2nc1N1CCN(c2ccc(F)cc2)CC1`, for which the “hERG current change (%, negative = inhibition) at 10uM” value is reported as 17.5%.

In the case of `CC(C)OCCCN(C)C1CCN(S(=O)(=O)c2ccc(-c3cc(C(F)(F)F)no3)s2)CC1`, the “hERG current change (%, negative = inhibition) at 10uM” value is listed as -54.6%.

For `COc1ccc(CCN2C(=O)CC(N3CCN(S(=O)(=O)c4ccccc4)CC3)C2=O)cc1` (stereo not shown), the “hERG current change (%, negative = inhibition) at 10uM” value is -18.7%.

Regarding `CC(C)CC(C(=O)NCC1CCCO1)N(C(=O)Cn1nnc(-c2ccc(F)cc2)n1)c1cccc(C(F)(F)F)c1` (stereo not shown), the “hERG current change (%, negative = inhibition) at 10uM” value was -0.701%.

Consider `O=C(NCCc1ccccc1)C1CCN(S(=O)(=O)c2ccc(-n3cnnn3)cc2)CC1`, for which the “hERG current change (%, negative = inhibition) at 10uM” value is listed as -66.3%.

With `O=C(NCCCN1CCCC1=O)Nc1ccc(Cl)cc1`, the “hERG current change (%, negative = inhibition) at 10uM” value is recorded as 2.13%.

`Cc1ccc(OCC(=O)N/N=C/C=C/c2ccco2)cc1`: the “hERG current change (%, negative = inhibition) at 10uM” value is given as -45.9%.

With `COc1ccc(S(=O)(=O)N(CC(=O)NCc2cccnc2)C2CCCCC2)cc1OC`, the “hERG current change (%, negative = inhibition) at 10uM” value came out at -12.7%.

Regarding `COc1ccc(C(=O)COC(=O)c2cc(C)no2)c(OC)c1`, the “hERG current change (%, negative = inhibition) at 10uM” value is recorded as 12%.

As for `COc1ccc(-c2cc(-c3ccc(Br)cc3)nc3ncnn23)cc1OC`, the “hERG current change (%, negative = inhibition) at 10uM” value was -34.4%.

Turning to `COc1ccc(C(=O)NCC(=O)N/N=C/C=C/c2ccccc2)cc1OC`, the “hERG current change (%, negative = inhibition) at 10uM” value is on record as -93.6%.

For the compound `O=C(O)c1ccc2c(c1)S(=O)(=O)c1ccccc1C2=O`, the “hERG current change (%, negative = inhibition) at 10uM” value is listed as 17%.

Take `COc1ccccc1CNC(=O)Cn1cccc1C(=O)c1ccccc1`: the “hERG current change (%, negative = inhibition) at 10uM” value stood at 8.74%.

`CCOC(=O)C(C)On1c(SC(C)C(=O)OCC)nc2ccccc2c1=O` (stereo not shown): the “hERG current change (%, negative = inhibition) at 10uM” value is reported as -53.5%.

Turning to `CN(Cc1nc(-c2cccnc2)no1)S(=O)(=O)c1ccc(Br)cc1`, the “hERG current change (%, negative = inhibition) at 10uM” value amounted to -46%.

`CCn1c(SCc2nc3ccccc3s2)nnc1-c1ccccc1`: the “hERG current change (%, negative = inhibition) at 10uM” value is -11%.

`O=S(=O)(Nc1nc2c(s1)CCCC2)c1ccc(F)cc1`: the “hERG current change (%, negative = inhibition) at 10uM” value is -21.1%.

`O=C(NCCc1ccc(F)cc1)Nc1ccc([N+](=O)[O-])cc1`: the “hERG current change (%, negative = inhibition) at 10uM” value is on record as -12%.

As to `Cc1ccc(CNCCc2ccccc2F)cc1.Cl`, the “hERG current change (%, negative = inhibition) at 10uM” value is recorded as -31.8%.

In the case of `CCCc1cc(-c2ccc3c(c2)COc2c4ccccc4nn2-3)on1`, the “hERG current change (%, negative = inhibition) at 10uM” value stood at -21.4%.

For the compound `CCOc1ccccc1C(=O)NCCC(=O)O`, the “hERG current change (%, negative = inhibition) at 10uM” value is recorded as 8.38%.

Regarding `O=C(Nc1ccccc1)C(=O)Nc1ccc2c(c1)N(C(=O)C1CC1)CCC2`, the “hERG current change (%, negative = inhibition) at 10uM” value is on record as -5.26%.

`CC12CCC(=O)N1C(C(=O)N1CCN(S(=O)(=O)c3ccccc3F)CC1)CS2` (stereo not shown): the “hERG current change (%, negative = inhibition) at 10uM” value is given as -30.1%.

Take `CN(C)c1ccc(N2C(=NC(=O)C3CCCO3)SC3CS(=O)(=O)CC32)cc1` (stereo not shown): the “hERG current change (%, negative = inhibition) at 10uM” value is given as 11.1%.

For `CCN(CC)C(=O)CSc1nc2ccccc2c(=O)n1CC1CCCCC1`, the “hERG current change (%, negative = inhibition) at 10uM” value was -61%.

In the case of `CCn1cc(/C=C(\NC(=O)c2ccc(OC)c(OC)c2)C(=O)N2CCN(C)CC2)c2ccccc21`, the “hERG current change (%, negative = inhibition) at 10uM” value was determined as -32.8%.

Turning to `COc1ccc(NC(=O)N[C@@H](CCSC)C(=O)O)cc1OC`, the “hERG current change (%, negative = inhibition) at 10uM” value is -0.994%.

In the case of `Cc1ccc(NC(=S)N2CCC(NC(=O)c3cccc(F)c3)CC2)cc1`, the “hERG current change (%, negative = inhibition) at 10uM” value is reported as -24.9%.

As to `CN(C)CCCN1C(=O)c2cccc3c([N+](=O)[O-])ccc(c23)C1=O`, the “hERG current change (%, negative = inhibition) at 10uM” value amounted to -27.7%.

As to `CC(=O)N1CCc2cc(S(=O)(=O)NCCC(=O)Nc3cccc(C)c3C)ccc21`, the “hERG current change (%, negative = inhibition) at 10uM” value was 0.058%.

On to `O=C(NCCN1CCOCC1)c1cc2cc([N+](=O)[O-])ccc2s1`, for which the “hERG current change (%, negative = inhibition) at 10uM” value is -63.3%.

For `OCC1(CCc2ccccc2)CCN(Cc2cccn2-c2cccnc2)CC1`, the “hERG current change (%, negative = inhibition) at 10uM” value worked out at -49.4%.

Turning to `COCCn1c(SCc2nc3ccccc3c(=O)[nH]2)nnc1-c1ccncc1`, the “hERG current change (%, negative = inhibition) at 10uM” value was -4.64%.

In the case of `COc1ccc(Cl)cc1NC(=S)Nc1cccc(C)c1`, the “hERG current change (%, negative = inhibition) at 10uM” value stood at 10.3%.

`O=C(CSc1nc(-c2ccc(F)cc2)cs1)N1CCc2ccccc21`: the “hERG current change (%, negative = inhibition) at 10uM” value came to -1.23%.

Take `Cc1ccc(S(=O)(=O)N2CCN(C(=O)C3CSC4(C)CCC(=O)N34)CC2)cc1C` (stereo not shown): the “hERG current change (%, negative = inhibition) at 10uM” value was found to be -13.8%.

On to `O=C(NC1CC1)C1=C[C@H](c2ccc(Br)cc2)C[C@H](OCc2ccc(CO)cc2)O1`, for which the “hERG current change (%, negative = inhibition) at 10uM” value was -71.1%.

`Cc1c(Br)cc(C(=O)N2CCCC2)c(C)c1C`: the “hERG current change (%, negative = inhibition) at 10uM” value amounted to 0.525%.
